Our source for the inhibition values is ChEMBL document CHEMBL3433997, “St. Jude Leishmania screening dataset” (2016).

Where “and” joins values, the source holds several entries; their conditions need not be identical. Equal entries are not always repeated.

The target in this experiment is Glucose transporter (Leishmania mexicana) (UniProt O61059). Description: ST_JUDE_LEISH: Cytotoxicity at 2uM final concentration against transgenic Leishmania Mexicana promastigotes LmGT2 that are glucose transport deficient and complemented with the L. Mexicana glucose transporter 2. Activity is measured by DNA content using SYBR green in vitro. In kind it is functional.
Take `CS(=O)(=O)Nc1ccc2c(C3CCN(CCC4CCN(C(=O)/C=C/c5ccc(Cl)c(Cl)c5)CC4)CC3)c[nH]c2c1`: the inhibition (usually the drop in the measured response relative to a control, in per cent) stood at 4.12%. As for `COc1cc(Cc2cnc(N)nc2N)cc(OC)c1OCCNC(=O)[C@@H](N)CCC(=O)O`, the inhibition was determined as 0.12%.

On to `COc1cc(F)c2ncc(Cl)c(CCN3CCC(NCc4ccc5c(c4)NC(=O)CO5)CC3)c2c1`, for which the inhibition was 2.39%. To `O=C(NC1CCN(c2ccnc3cc(Cl)ccc23)C1)c1ccccc1F` (stereo not given) belongs 2.72%; to `Cc1cccc2nc(-c3cccc(-c4cccc(C(=O)N5CCCCC5CN5CCC(O)C5)c4)c3)[nH]c12` (stereo not given), -1.67%. Take `CN(C)CC(=O)N(Cc1ccc(Cl)c(Cl)c1)Cc1csc(-c2ccc(CNCc3ccccc3)cc2)n1`: the inhibition amounted to 0.35%. For `O=c1cc(NC[C@H]2CCC[C@@H]2NC2CCCc3c2[nH]c2ccccc32)[nH]c2ccccc12` (stereo not given in full) the value was 5.67%; for `O=C(NC1CCN(CCC[C@]2(c3ccc(Cl)c(Cl)c3)CCCN(C(=O)c3ccccc3)C2)CC1)c1ccc(Cl)cc1`, -2.33%; for `CC(C)(C)c1ccc(C(=O)Nc2ccc(NC(=O)c3ccc([N+](=O)[O-])o3)cc2)cc1`, 1.76%. To `NS(=O)(=O)c1cccc(-c2ccc3c(O)ncnc3c2)c1` belongs 5.44%; to `CCNc1cc(C(=O)N[C@@H](Cc2ccccc2)[C@H](O)CN[C@H](C)c2ccccc2)cc(N2CCCC2=O)c1`, -0.89%. To `Cc1nc(-c2ccc(-c3ccc(NC(=O)c4coc5ccc(N6CC(C)NC(C)C6)cc45)cc3)c(C)c2)no1` (stereo not given) belongs 6.24%; to `CN(C)C(CNC(=O)c1cc(-c2ccncc2)c(-c2ccc(NC(=O)Nc3cccc(F)c3)cc2)o1)c1ccccc1` (stereo not given), 0.6%. Take `Cc1ccc2nc(-c3ccc(C(=O)NC4CCN(Cc5ccccc5)CC4)cc3)[nH]c2c1C`: the inhibition is 0.84%.

Consider `COc1ccc2ncc(C#N)c(CCN3C4CCC3CC(NCc3ccc5c(n3)NC(=O)CS5)C4)c2c1` (stereo not given), for which the inhibition is 1.45%. For `NCCCN(Cc1ccc(Cl)c(Cl)c1)C(=O)Nc1ccc(Cl)c(Cl)c1` the value was 10.1%; for `CN1CCN(CC(=O)Nc2ccc(-c3csc(-c4nc5ccccc5[nH]4)c3)cc2)CC1`, -2.28%. To `CCOc1ccc(CCC(=O)O)cc1OCC` belongs 2.88%.

As for `CCCCCCCCc1nc(C)c(Br)c(O)c1Br`, the inhibition worked out at 0.8%. Consider `Clc1ccc(-c2cnc3ccc(NCCc4cccnc4)nn23)cc1`, for which the inhibition came out at 0.12%. Turning to `Cc1cc(NC(=O)Nc2ccc3ccn(C)c3c2)c2ccccc2n1`, the inhibition was determined as 8.87%.

On to `CCC(=O)N(c1ccccc1)C1CCN(CCCC(NC(=O)c2cc(C(F)(F)F)cc(C(F)(F)F)c2)c2ccc(Cl)c(Cl)c2)CC1` (stereo not given), for which the inhibition was 6.09%. To `Cc1cccnc1CNc1nccc2c(C)c(C)[nH]c12` belongs -0.37%; to `CN(C)c1nc(NCc2ccccc2)nc(N/N=C/c2cc([N+](=O)[O-])ccc2O)n1`, -1.5%. To `O=C(NCCCN1CCCC1=O)c1cnc(N2CCC(Oc3ccccc3)CC2)c(Cl)c1` belongs 0.19%; to `COc1cccc2sc(N3CCN(C(=O)c4ccc([N+](=O)[O-])o4)CC3)nc12`, 4.81%. To `COc1ccc(-c2cccc(NC(=O)c3ccc(C#N)cc3)c2)cc1CNC(C)C` belongs 8.32%. With `CCc1ccc(NC(=O)c2ccc(CN3CCCN(CC4CCCCC4)CC3)cc2)cc1`, the inhibition turned out to be 7.64%. To `CCCN(CCC)C(C)CCC(C)Nc1c2ccc(Cl)cc2nc2ccc(OC)cc12` (stereo not given) belongs 2.82%. To `CCOC(=O)c1ccc2[nH]c(-c3ccc(C(=O)NC4CCN(Cc5ccccc5)CC4)s3)nc2c1` belongs 0.16%; to `CCCCc1cc(NC2CCN(C)CC2)nc(Nc2ccccc2)n1`, 8.76%; to `Cc1cc(C)c(O)c(-c2cc(C(=O)Nc3ccc(S(=O)(=O)N4CC(C)OC(C)C4)cc3)[nH]n2)c1` (stereo not given), 0.01%. On to `COc1ccc(-c2cc(-c3nc4cc(CN)ccc4[nH]3)c(=O)n(C)c2)cc1OC`, for which the inhibition was -0.74%. For `Cc1cccc(Nc2nc(N)c3ccccc3n2)c1` the value was 5.71%; for `CNC(=O)C1Cc2c([nH]c3c(C)cccc23)C2(N1)C(=O)Nc1ccc(OC(F)(F)F)cc12` (stereo not given), 3.8%; for `COc1ccccc1Nc1nc(C)cc(NCc2ccc(-c3c(C)noc3C)cc2)n1`, 0.51%. For `Cn1c(NC2CCN(CC3CCN(C(=O)/C=C/c4ccc(Cl)c(Cl)c4)CC3)CC2)nc2ccccc21` the value was 81.9%; for `COc1ccc2nccc([C@@H](O)CN3CCC(NCc4nc5c(cc4Cl)SCC(=O)N5)C(F)C3)c2c1` (stereo not given in full), 1.15% and 6.72%. For `Cc1c(NCCCNCc2cc(Cl)cc(Cl)c2Cl)[nH]c2ccccc2c1=O` the value was 8.22%; for `CC(C)Oc1cc2c(cc1NS(=O)(=O)c1ccc(-c3ccc(Cl)s3)cc1F)CCN(C)CC2`, 1.77%.
